According to the supplement of paper PMC13094657:
± gives the standard deviation of the averaged measurements.

What was measured:
MDA-MB-231 [1] = experiment: cell viability relative to vehicle unstimulated control (fraction); higher = more viable cells; conditions: pre-treatment time: 18 h then 24 h IFNg/TNF
MDA-MB-231 [2] = experiment: kynurenine production, fold change vs DMSO IFNg/TNF control; higher = more kynurenine produced (less inhibition); conditions: pre-treatment time: 18 h then 24 h IFNg/TNF
Procedure, shortened: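 In 96-well plates, MDA-MB-231 cells (7 × 10^4/well) were given 24 h to settle, pre-treated for 18 h with each natural product in 0.1% DMSO, and stimulated for 24 h with IFNγ (1 U/ml) and TNF (6.25 ng/ml) at 37°C. Supernatants were processed with trichloroacetic acid and p-dimethylaminobenzaldehyde and read at 492 nm against 0–100 μM standards. In the first screening round, kynurenine production, as fold change over same-plate cytokine-stimulated vehicle wells, was averaged over duplicate plates.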
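Wherever cell viability relative to vehicle unstimulated control is given: viability of the cells left after supernatant collection, read with Deep Blue dye added for 4 h, as absorbance at 570 nm minus 600 nm.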

Structure (SMILES)	cell viability (MDA-MB-231 [1])	kynurenine production (MDA-MB-231 [2])
CC(=O)OCC1=C[C@H]2[C@@H]3C(C)(C)[C@]3(OC(C)=O)[C@H](OC(C)=O)[C@@H](C)[C@]2(O)[C@@H]2C=C(C)C(=O)[C@@]2(O)C1 [Phorbol 12,13,20-triacetate] (compound dose: 10 uM)	0.868 ± 0.26	0.8 ± 0.1
C=C1C(=O)[C@@]23[C@H](O)C[C@@H]4C(C)(C)C(=O)CC[C@@]4(C)[C@@H]2CC[C@@H]1[C@H]3O [Glaucocalyxin A] (compound dose: 10 uM)	0.832 ± 0.078	0.109 ± 0.029
C[C@@H]1C(=O)O[C@H]2C[C@@]34[C@H]5C[C@@H](C(C)(C)C)[C@]36[C@@H](OC(=O)[C@@H]6O)O[C@@]4(C(=O)O5)[C@]21O [Ginkgolide A] (compound dose: 10 uM)	1.03 ± 0.13	1.2 ± 0.084
C=C1CC[C@H]2C(=C)CC[C@H]3C(=C)C(=O)O[C@@H]3[C@@H]12 [Dehydrocostus Lactone] (compound dose: 10 uM)	0.933 ± 0.08	0.398 ± 0.079
COc1c2cc3c(c1OC)CCN(C)[C@@H]3Cc1ccc(cc1)Oc1cc3c(c(OC)c1OC)CCN(C)[C@@H]3Cc1ccc(cc1)O2 [Cycleanine] (compound dose: 10 uM)	0.118 ± 0.0024	0.198 ± 0.023
C=C(C=O)[C@H]1CC[C@H](C)[C@H]1C=O [dolichodial] (compound dose: 10 uM)	1 ± 0.032	0.897 ± 0.018
C=C(C)[C@@H]1CC[C@]2(C(=O)O)CC[C@]3(C)[C@H](CC[C@@H]4[C@@]5(C)CCC(=O)C(C)(C)[C@@H]5CC[C@]43C)[C@@H]12 [Betulonic acid] (compound dose: 10 uM)	0.836 ± 0.033	0.785 ± 0.074
CC1(C)CC[C@]2(C(=O)O[C@@H]3O[C@H](CO)[C@@H](O)[C@H](O)[C@H]3O)CC[C@]3(C)C(=CC[C@@H]4[C@@]5(C)CC[C@H](O[C@@H]6O[C@H](CO)[C@@H](O)[C@H](O[C@@H]7O[C@H](CO)[C@@H](O)[C@H](O)[C@H]7O)[C@H]6O[C@@H]6O[C@H](CO)[C@@H](O)[C@H](O)[C@H]6O)[C@@](C)(CO)[C@@H]5CC[C@]43C)[C@@H]2C1 [Araloside VII] (compound dose: 10 uM)	0.941 ± 0.026	0.825 ± 0.13
C=C1CC[C@@H]2[C@](C)(CO)[C@H](O)CC[C@@]2(C)[C@@H]1C/C=C1/C(=O)OC[C@H]1O [Andrographolide] (compound dose: 10 uM)	0.98 ± 0.018	0.534 ± 0.15
C[C@H](CC[C@@H](O)C(C)(C)O)[C@H]1CC[C@@]2(C)[C@@H]3CC=C4[C@@H](CC[C@H](O[C@@H]5O[C@H](CO)[C@@H](O)[C@H](O)[C@H]5O)C4(C)C)[C@]3(C)[C@H](O)C[C@]12C [Mogroside I E1] (compound dose: 10 uM)	0.906 ± 0.15	0.981 ± 0.35
CC(C)=CCC/C(C)=C/C=O [Citral] (compound dose: 10 uM)	0.922 ± 0.019	0.864 ± 0.074
